According to PubChem BioAssay (NCATS):
Results filed as inconclusive are left out. Active and inactive are the calls of the source. Unless noted, calls come from the whole dose curve; as a rule, active = well fitted inhibition curve with a large enough effect; inconclusive = small, poorly fitted or top-dose-only effect; inactive = flat fitted curve, though single readings scatter.

Tests used:
[1] = qHTS for identification of novel therapeutic agents for treatment of microphthalmiaassociated transcription factor (MiT) renal cell carcinoma (RCC) (AID 1963991; calls by dose curve;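 for z-score: curves scaled with 100% = DMSO viability and 0% = empty wells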); settings: CellTiter-Glo, 48 h; for z-score: stronger effect = lower value; for Potency: active = Z-AUC below -0.8 in all three lines
In short: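 UOK109/UOK124/UOK145 (TFE3 fusions, three partners); 500 cells/well; MIPE v4.0, 1912 cpds, 11 conc.; 48 h, 37 C; CellTiter-Glo, 15 min RT; lum. Norm.: DMSO 100%, empty 0%.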

[2] = qHTS profiling for inhibitors of Plasmodium falciparum proliferation (AID 504749); note: nearly all actives have a fitted effect of over 60% in size;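 for activity, negative = inhibition: 0% = DMSO vehicle and full inhibition = artemisinin control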; settings: P. falciparum in erythrocytes, SYBR Green DNA, 72 h
In short: (§1)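 SYBR Green fluorescence of parasite DNA, read after lysis and overnight dark incubation, measured growth over 72 h in erythrocyte culture at 0.3% parasitemia and 2.5% hematocrit. Data normalised to DMSO and 0.29 uM artemisinin, with plate-drift correction.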

3D7 = experiment: as above; settings: P. falciparum in erythrocytes, SYBR Green DNA, 72 h; series mostly up to 28.7 µM
In short: as §1

7G8 = experiment: as above; settings: P. falciparum in erythrocytes, SYBR Green DNA, 72 h; series mostly up to 28.7 µM
In short: as §1

AA1029 = experiment: as above; settings: P. falciparum in erythrocytes, SYBR Green DNA, 72 h; series mostly up to 28.7 µM
In short: as §1

AS120 = experiment: as above; settings: P. falciparum in erythrocytes, SYBR Green DNA, 72 h; series mostly up to 28.7 µM
In short: as §1

ATS189 = experiment: as above; settings: P. falciparum in erythrocytes, SYBR Green DNA, 72 h; series mostly up to 28.7 µM
In short: as §1

ATS95 = experiment: as above; settings: P. falciparum in erythrocytes, SYBR Green DNA, 72 h; series mostly up to 28.7 µM
In short: as §1

C2A = experiment: as above; settings: P. falciparum in erythrocytes, SYBR Green DNA, 72 h; series mostly up to 28.7 µM
In short: as §1

CP185 = experiment: as above; settings: P. falciparum in erythrocytes, SYBR Green DNA, 72 h; series mostly up to 28.7 µM
In short: as §1

[3] = TFE3-RCC UOK109 viability, measured here: UOK109 Z-AUC
[4] = TFE3-RCC viability, measured here: UOK124 Z-AUC
[5] = TFE3-RCC viability, measured here: UOK145 Z-AUC
[6] = at 28.7 µM (top of the series), parasite line A
[7] = at 28.7 µM (top of the series), parasite line B
[8] = at 12.8 µM (top of the series), parasite line A
[9] = at 12.8 µM (top of the series), parasite line B
Potency is the fitted concentration of half-maximal effect.

| Structure (SMILES) | z-score [1, 3] | z-score [1, 4] | z-score [1, 5] | activity, negative = inhibition [2, 6] | activity, negative = inhibition [2, 7] | Potency (3D7) | Potency (7G8) | Potency (AA1029) | Potency (AS120) | Potency (ATS189) | Potency (ATS95) | Potency (C2A) | Potency (CP185) | Potency ([1]; TFE3-RCC UOK109 viability) | Potency ([2]; parasite line A) | Potency ([2]; parasite line B) | activity, negative = inhibition [2, 8] | activity, negative = inhibition [2, 9] |
| --- | --- | --- | --- | --- | --- | --- | --- | --- | --- | --- | --- | --- | --- | --- | --- | --- | --- | --- |
| COc1ccccc1N1CCN(CC(O)COc2cccc3ccccc23)CC1 (configuration not stated) | 0.719 | 0.448 | -1.51 | -3.66% (inactive) | -18.8% (inactive) | inactive | 11.2 µM (active) | inactive | inactive | inactive | inactive | inactive | inactive | – | – | – | – | – |
| CCc1cccc2c3c([nH]c12)C(CC)(CC(=O)O)OCC3 (configuration not stated) | 0.838 | 0.432 | 0.577 | – | – | – | – | – | – | – | – | – | – | – | – | – | – | – |
| O=C1c2c(O)ccc(O)c2C(=O)c2c(NCCNCCO)ccc(NCCNCCO)c21 | -2.02 | -1.52 | -2.08 | – | – | 2 µM (active) | 1.26 µM (active) | 2.51 µM (active) | 2.24 µM (active) | 2.82 µM (active) | 2.24 µM (active) | 3.16 µM (active) | 3.16 µM (active) | 1.05 µM (active) | 3.16 µM (active) | 3.16 µM (active) | – | – |
| CCOC(=O)Nc1ccc(NCc2ccc(F)cc2)nc1N | 0.955 | 0.938 | 0.317 | – | – | 7.94 µM (active) | 10 µM (active) | 11.2 µM (active) | 12.6 µM (active) | 10 µM (active) | – | – | – | – | 7.94 µM (active) | 12.6 µM (active) | – | – |
| CC[C@@]1(O)C(=O)OCc2c1cc1n(c2=O)Cc2cc3c(CN(C)C)c(O)ccc3nc2-1 | -0.963 | -2.75 | -1.63 | – | – | 5.62 µM (active) | – | 7.08 µM (active) | 3.55 µM (active) | – | 3.16 µM (active) | 8.91 µM (active) | – | 5.9 µM (active) | 3.55 µM (active) | 7.08 µM (active) | – | – |
| CN(CCOc1ccc(NS(C)(=O)=O)cc1)CCc1ccc(NS(C)(=O)=O)cc1 | 0.684 | 0.913 | 0.774 | 1.37% (inactive) | 5.56% (inactive) | inactive | inactive | inactive | inactive | inactive | inactive | inactive | inactive | – | – | – | – | – |
| NC(=O)OCC(COC(N)=O)c1ccccc1 | 0.961 | 0.566 | -0.0858 | 12.4% (inactive) | 14.7% (inactive) | inactive | inactive | inactive | inactive | inactive | inactive | inactive | inactive | – | – | – | – | – |
| CC(C(=O)O)c1cccc(C(=O)c2ccccc2)c1 (configuration not stated) | 0.978 | 0.474 | 0.0276 | – | – | – | – | – | – | – | – | – | – | – | – | – | – | – |
| COc1ccccc1OCCNCC(O)COc1cccc2[nH]c3ccccc3c12 (configuration not stated) | 0.499 | 0.302 | 0.158 | – | – | – | 8.91 µM (active) | 8.91 µM (active) | 3.98 µM (active) | – | 12.6 µM (active) | 10 µM (active) | – | – | – | – | – | – |
| Cn1c(=O)c2c(ncn2C)n(C)c1=O | 0.696 | 0.536 | 0.729 | 6.06% (inactive) | 8.5% (inactive) | inactive | – | inactive | inactive | inactive | inactive | inactive | inactive | – | – | – | – | – |
| N[C@@H](Cc1c[nH]c2ccc(O)cc12)C(=O)O | 0.236 | 0.415 | 0.556 | 15.9% (inactive) | 15.8% (inactive) | inactive | inactive | inactive | inactive | inactive | inactive | inactive | inactive | – | – | – | – | – |
| CN(C)CCOC(c1ccccc1)c1ccccc1 | – | – | – | 13.6% (inactive) | 11.2% (inactive) | inactive | 11.2 µM (active) | – | – | – | – | – | – | – | – | – | – | – |
| Cn1c(=O)c2[nH]cnc2n(C)c1=O | 1.09 | 0.242 | 0.63 | 0.326% (inactive) | 0.99% (inactive) | inactive | inactive | inactive | inactive | inactive | inactive | inactive | inactive | – | – | – | – | – |
| C[C@](N)(Cc1ccc(O)c(O)c1)C(=O)O | 0.112 | -0.114 | -0.0394 | 5.92% (inactive) | -9.27% (inactive) | inactive | inactive | inactive | inactive | inactive | inactive | inactive | inactive | – | – | – | – | – |
| CN(C)C(=N)N=C(N)N | 0.797 | 1.58 | 0.981 | – | – | inactive | inactive | inactive | – | inactive | inactive | inactive | inactive | – | – | – | 11.7% (inactive) | 23.8% (inactive) |
| CC#C[C@]1(O)CC[C@H]2[C@@H]3CCC4=CC(=O)CCC4=C3[C@@H](c3ccc(N(C)C)cc3)C[C@@]21C | – | – | – | – | – | 8.91 µM (active) | 2.82 µM (active) | 12.6 µM (active) | 7.08 µM (active) | – | – | – | – | – | 8.91 µM (active) | 8.91 µM (active) | – | – |
| Nc1nc2c(ncn2COC(CO)CO)c(=O)[nH]1 | – | – | – | – | – | inactive | inactive | inactive | inactive | inactive | inactive | inactive | inactive | – | – | – | -0.332% (inactive) | 8.95% (inactive) |
| CN1CCN2c3ccccc3Cc3ccccc3C2C1 (configuration not stated) | – | – | – | 6.93% (inactive) | 3.33% (inactive) | inactive | inactive | inactive | inactive | inactive | inactive | inactive | inactive | – | – | – | – | – |
| COc1ccc(CCN(C)CCCC(C#N)(c2ccc(OC)c(OC)c2)C(C)C)cc1OC (configuration not stated) | 0.794 | 0.393 | 0.327 | 7.01% (inactive) | 8.01% (inactive) | inactive | – | – | inactive | inactive | inactive | inactive | inactive | – | – | – | – | – |
